Shown are actives, neighbours in structure and some others; about 6.7% of the full set was active somewhere.
T cruzi growth: blocks T. cruzi growth in NIH3T3 culture | T. cruzi beta-gal in NIH3T3, GalScreen luminescence, 90 h | inhibition, % at 8.34 µM | actives 5.9% (n = 77,000) | AID 624255;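 active = mean inhibition above about 93%, with at least 55% of replicates each passing it, limit read from the data, passing the limit was not always enough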
Pf Dd2 growth: inhibitors of Plasmodium falciparum Dd2 growth; P. falciparum Dd2 growth, SYBR Green, 72 h; hits give low values; activity change, % at 10 µM; actives 2.3% (n = 94,000); in the data active = activity change below about -80%
C diff HTS: inhibitors of Clostridium difficile growth; growth activity, negative = inhibition, % at 16 µg/mL (by protocol); actives 0.25% (n = 86,000); Clostridium difficile clinical isolate growth, OD600, 24 h; hits give low values;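 active = mean growth activity at or below -80% and every replicate also at or below -80%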;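 also: 0% = DMSO wells and -100% = levofloxacin 16 µg/mL wells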
* = called active by the depositor; . = no result shown; ! = a repeat was not active.

SMILES	T cruzi growth	Pf Dd2 growth	C diff HTS
C[C@H](CO)N1C[C@H](C)[C@H](CN(C)S(=O)(=O)c2ccc(C#N)cc2)OCc2ccccc2-c2c(n(C)c3ccccc23)C1=O	90	-88*	.
N#C[C@@H]1[C@H](c2ccccc2C2=CCCCC2)[C@@H](CO)N1C(=O)c1cccc(F)c1	.	-94*	-10
C[C@@H]1CN([C@@H](C)CO)C(=O)c2cc(NS(=O)(=O)c3ccc(Cl)cc3)ccc2O[C@H]1CN(C)S(=O)(=O)c1ccc(Cl)cc1	39	-7	-9
CCCNC[C@H]1[C@@H](c2ccc(C3=CCCCC3)cc2)[C@@H](CO)N1C(=O)C1CCC1	.	-83*	7
COc1cccc(S(=O)(=O)N(C)C[C@H]2Oc3ncc(-c4cccc(C(=O)N(C)C)c4)cc3C(=O)N([C@@H](C)CO)C[C@H]2C)c1	18	-21	-5
COc1cccc(NC(=O)N2[C@@H](CO)[C@@H](c3ccccc3)[C@@H]2CNCC(C)C)c1	70	-81*	-4
C[C@H]1CN([C@@H](C)CO)C(=O)c2cc(NC(=O)Nc3ccc(C(F)(F)F)cc3)ccc2O[C@@H]1CN(C)S(=O)(=O)c1cccs1	90	-8	-6
COc1ccc(C#Cc2ccc([C@@H]3[C@H](CO)N4CCCCN(Cc5ccccc5F)C[C@@H]34)cc2)cc1	16	-82*	-97*
CN(C)C(=O)C[C@@H]1CC[C@@H]2[C@@H](COc3ccc(NC(=O)C4CCCC4)cc3C(=O)N2C)O1	.	-11	2
CCCNC(=O)N[C@@H]1CC[C@H](CCNS(=O)(=O)c2cccc(F)c2)O[C@H]1CO	-60	11	.
C[C@@H]1CCCCO[C@H](CN(C)CC2CC2)[C@H](C)CN([C@@H](C)CO)C(=O)c2cc(NC(=O)c3ccccc3)ccc2O1	30	-84*	-9
Cc1cccc(S(=O)(=O)N2C[C@@H](O)COC[C@H]3O[C@@H](CC(=O)NCc4ccncn4)CC[C@@H]32)c1	11	11	.
COc1cccc(CN2CC3(CCN(Cc4ccccn4)CC3)c3c([nH]c4cc(OC)ccc34)[C@H]2CO)c1	.	-84*	5
C[C@@H]1CN([C@H](C)CO)C(=O)c2cc(NC(=O)C3CC3)ccc2O[C@@H]1CN(C)CC1CCCCC1	-45	34	7
COc1ccc(NC(=O)N(C)C[C@@H]2Oc3c(NC(=O)Nc4ccc(C(F)(F)F)cc4)cccc3C(=O)N([C@@H](C)CO)C[C@H]2C)cc1	-60	11	.
COc1ccc(S(=O)(=O)N(C)C[C@H]2OCCCC[C@H](C)Oc3ccc(NS(=O)(=O)c4ccc(Cl)cc4)cc3C(=O)N([C@H](C)CO)C[C@@H]2C)cc1	.	-87*	2
C[C@@H]1CN([C@H](C)CO)C(=O)c2cc(NC(=O)CCC(F)(F)F)ccc2O[C@@H](C)CCCCO[C@@H]1CN(C)C(=O)NC1CCCCC1	22	-47	1
Cc1ccc(S(=O)(=O)N(C)C[C@H]2OCCCC[C@H](C)Oc3ccc(NC(=O)Nc4ccccc4)cc3C(=O)N([C@@H](C)CO)C[C@H]2C)cc1	-17	-91*	9
O=C(Nc1ccc(Cl)c(Cl)c1)N[C@@H]1CC[C@@H](CCn2cc(C3CCCCC3)nn2)O[C@H]1CO	48	-16	-1
Cc1noc(C)c1NC(=O)N(C)C[C@@H]1OCCCC[C@@H](C)Oc2ccc(NS(=O)(=O)c3ccc(F)cc3)cc2C(=O)N([C@H](C)CO)C[C@H]1C	-23	-3	0
COc1ccccc1CNC(=O)C[C@@H]1CC[C@H]2[C@@H](COC[C@H](O)CN2Cc2cccc(-c3ccncc3)c2)O1	92	.	2
N#C[C@@H]1[C@@H](c2ccc(C#Cc3cccc(F)c3)cc2)[C@H](CO)N1C(=O)C1CC1	93	-34	3
CCNC(=O)[C@@H]1[C@@H](CO)[C@@H]2Cn3c(cccc3=O)[C@H]1N2C(=O)Nc1cc(F)ccc1F	.	-1	1
CN(C)CCCNC(=O)C[C@@H]1CC[C@@H]2[C@@H](COc3ccc(NC(=O)NC4CCCC4)cc3C(=O)N2C)O1	2	7	-2
C[C@H]1CN([C@@H](C)CO)C(=O)c2cccc(NC(=O)CCCCCC(=O)Nc3ccccc3N)c2O[C@H]1CN(C)C(=O)Nc1ccc(C(F)(F)F)cc1	.	-92*	12
SMILES	T cruzi growth	Pf Dd2 growth	C diff HTS
C[C@@H]1CN([C@H](C)CO)C(=O)Cc2cc(NC(=O)Nc3ccc(F)cc3)ccc2O[C@H]1CN(C)CC1CC1	-4	10	0
COc1ccc(S(=O)(=O)N(C)C[C@@H]2OCc3ccccc3-c3c(n(C)c4ccccc34)C(=O)N([C@H](C)CO)C[C@@H]2C)cc1	72	-83*	.
C[C@@H]1CCCCO[C@H](CN(C)Cc2ccc(Cl)c(Cl)c2)[C@@H](C)CN([C@@H](C)CO)C(=O)c2cc(NC(=O)c3ccccc3)ccc2O1	.	-90*	22
COc1ccc2c3c([nH]c2c1)[C@H](CO)N(C)CC31CCN(C(=O)c2ccccn2)CC1	.	18	5
C[C@@H]1CN([C@H](C)CO)S(=O)(=O)c2ccc(C#Cc3ccncc3)cc2O[C@@H]1CN(C)C(=O)C1CC1	80	-25	.
C[C@@H]1CN([C@H](C)CO)C(=O)c2cccc(NS(=O)(=O)c3ccccc3)c2O[C@@H]1CN(C)Cc1ccc(C(=O)Nc2ccccc2N)cc1	.	-85*	7
O=C(Cc1ccccn1)NCC[C@@H]1CC[C@@H](NC(=O)CN2CCOCC2)[C@@H](CO)O1	.	-2	0
C[C@H](CO)N1C[C@H](C)[C@H](CN(C)C(=O)Nc2ccccc2)OCc2ccccc2-c2ccccc2C1=O	44	52	.
CCS(=O)(=O)N(C)C[C@@H]1N[C@H](CO)[C@@H]1c1ccc(C2=CCCCC2)cc1	.	-53	-2
C[C@@H](NC(=O)[C@H]1N[C@H]2c3ccc(-c4cncnc4)c(=O)n3C[C@H]2[C@@H]1CO)c1ccccc1	8	7	4
O=C(N[C@@H]1CC[C@H](CCn2cc(Cc3ccccc3)nn2)O[C@H]1CO)c1ccccn1	56	-15	-2
C[C@@H]1CN([C@@H](C)CO)C(=O)c2cccc(NC(=O)Nc3ccc4c(c3)OCO4)c2O[C@@H]1CN(C)Cc1ccc(C(=O)Nc2ccccc2N)cc1	95	-93*	.
O=C(Nc1ccccc1)N1CCCCN2[C@@H](CO)[C@H](c3ccc(C#Cc4ccccn4)cc3)[C@@H]2C1	72	-70	-3
CC(C)NC(=O)N(C)C[C@@H]1OCCCC[C@@H](C)Oc2ccc(NC(=O)C3CCCCC3)cc2C(=O)N([C@@H](C)CO)C[C@@H]1C	-18	-41	0
COc1ccc(NC(=O)N(C)C[C@H]2Oc3c(NC(=O)Nc4ccccc4)cccc3C(=O)N([C@@H](C)CO)C[C@H]2C)cc1	-16	-89*	-9
O=C(C[C@H]1C[C@@H]2c3cc(NC(=O)CC4CC4)ccc3O[C@@H]2[C@@H](CO)O1)NCc1ccc2c(c1)OCO2	32	1	0
COc1ccc2c3c([nH]c2c1)[C@H](CO)N(C(=O)Nc1cccc(F)c1)CC31CN(S(=O)(=O)c2cccc(C)c2)C1	.	-51	0

Compound activity from PubChem.
